Shown are actives, neighbours in structure and some others; about 4.8% of the full set was active somewhere.
DAX1 inh-1: inhibitors of human orphan nuclear receptor DAX1 (NR0B1). HEK293 Gal4-DAX1 luciferase reporter, luminescence. actives 0.99% (n = 340,000). P51843. AID 504766. inhibition, % at 6.75 µM;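 active means inhibition above the mean over all tested compounds plus 3 SD, cut at about 4.2% in these data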;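 further: 0% = DAX1-transfected cells with DMSO and 100% = empty-vector control cells with DMSO; inhibition shows as a rise in luminescence from relieved DAX1 repression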
Target sequence (P51843 207-470 limits assumed): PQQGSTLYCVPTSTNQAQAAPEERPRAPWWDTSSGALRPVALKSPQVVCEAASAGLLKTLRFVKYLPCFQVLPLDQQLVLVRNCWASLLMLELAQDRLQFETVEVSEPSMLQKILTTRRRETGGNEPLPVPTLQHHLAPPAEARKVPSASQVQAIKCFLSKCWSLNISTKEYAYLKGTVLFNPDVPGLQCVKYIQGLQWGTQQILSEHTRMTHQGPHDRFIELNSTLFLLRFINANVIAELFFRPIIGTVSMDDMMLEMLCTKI
hgDAF-12 ag: hgDAF-12 agonism, primary luciferase screen | HEK293 GAL4-hgDAF12 UAS-luciferase reporter, agonist luminescence; normalized to butyrate control | actives 1.8% (n = 370,000) | activation, % at 6.8 µM;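 active means activation above a cutoff set at the mean of all screened compounds plus 3 SD, cut at about 10% in these data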;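 further: 0% = DMSO wells and 100% = sodium butyrate wells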
ssDAF-12 act: S. stercoralis DAF-12 activation, primary screen; actives 1% (n = 370,000); AID 652126; activation, % at 6.8 µM; HEK293 ssDAF-12/GRIP1 lit1-tk-luc reporter, luminescence; % of 3 µM dafachronic acid response;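 active means activation above the mean over all tested compounds plus 3 SD, cut at about 0.9% in these data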;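 further: 0% = DMSO-only wells and 100% = 3 µM delta7-dafachronic acid wells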
SMARCA2 activ: increases SMARCA2 function in MMTV reporter cells. MG213 cells, MMTV-luciferase reporter, dexamethasone, overnight. activation, % at 9.1 µM. actives 1% (n = 370,000); in the data active means activation above about 7.8%;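 further: 0% = vehicle wells and 100% = reference activator wells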
hcDAF12 agonist: activates DAF-12 receptor from parasite H. contortus. HEK293 hcDAF-12 lit1-tk-luc reporter, luminescence; 0% DMSO, 100% Δ7-dafachronic acid. activation, % at 6.8 µM. actives 1.4% (n = 370,000). AID 652067;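 active means activation above the mean of all tested compounds plus 3 SD, cut at about 5.5% in these data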;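 further: 100% = response to 3 µM Δ7-dafachronic acid high control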
DAX1 inh-2: blocks DAX1 repression of SF-1 activated StAR promoter | HEK293T StAR-luciferase reporter, SF-1/DAX-1 repression relief | inhibition, % at 6.8 µM | actives 1.1% (n = 370,000) | AID 652010;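 active means inhibition above the mean over all tested compounds plus 3 SD, cut at about 3.6% in these data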;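 further: 0% = DAX-1 cells with DMSO and 100% = cells lacking DAX-1 with DMSO; higher inhibition means more luminescence from relief of DAX-1 repression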
* hit, by the source's call.

How did O=C(CCN1C(=O)C2C3C=CC(C3)C2C1=O)Nc1ccccn1 (stereo not drawn) do in these assays?
DAX1 inh-1: 0; hgDAF-12 ag: 3; ssDAF-12 act: -1; SMARCA2 activ: 7.8*; hcDAF12 agonist: -2; DAX1 inh-2: -1

How did CCCN1CCS(=O)(=O)N(Cc2cn(Cc3ccc(Cl)cc3)nn2)C(C(=O)OC)C1 (stereo not drawn) do in these assays?
hgDAF-12 ag: 0; ssDAF-12 act: -1; SMARCA2 activ: -4; hcDAF12 agonist: 3; DAX1 inh-2: -1

Results for Nc1c(-c2ccccc2)cnn1-c1ccc(C(=O)O)cc1 ?
DAX1 inh-1: 0; hgDAF-12 ag: 12*; ssDAF-12 act: 0; SMARCA2 activ: 3; hcDAF12 agonist: 3; DAX1 inh-2: 2

What do the screens show for `O=C(N/N=C/c1ccc([N+](=O)[O-])o1)C(O)c1ccccc1` (stereo not drawn)?
DAX1 inh-1: -4; hgDAF-12 ag: -5; ssDAF-12 act: -2; SMARCA2 activ: -4; hcDAF12 agonist: -3; DAX1 inh-2: -1

Results for Cn1c(=NC(=O)C(C)(C)C)sc2cccc(F)c21 ?
DAX1 inh-1: 4.3*; hgDAF-12 ag: 1; ssDAF-12 act: -2; SMARCA2 activ: -3; hcDAF12 agonist: -1; DAX1 inh-2: 1

Results for Oc1ccccc1N=Cc1c(O)ccc2ccccc12 ?
DAX1 inh-1: -2; hgDAF-12 ag: -3; ssDAF-12 act: 1; SMARCA2 activ: 1; hcDAF12 agonist: 5.9*; DAX1 inh-2: -1

What do the screens show for `CCC(C)c1ccc(S(=O)(=O)N2CCN(C(C)C(=O)NC3CCCC3)CC2)cc1` (stereo not drawn)?
DAX1 inh-1: -1; hgDAF-12 ag: 0; ssDAF-12 act: -1; SMARCA2 activ: 3; hcDAF12 agonist: -1; DAX1 inh-2: -1

How did CCC1(C)NC(=O)N(CC(=O)Nc2cc(C)on2)C1=O (stereo not drawn) do in these assays?
DAX1 inh-1: 1; hgDAF-12 ag: 0; ssDAF-12 act: 0; SMARCA2 activ: -1; hcDAF12 agonist: 0; DAX1 inh-2: 1

Results for COc1ccc2[nH]cc(C(=O)CN3CCC(C)CC3)c2c1 ?
DAX1 inh-1: 3; hgDAF-12 ag: 7; ssDAF-12 act: 1.3*; SMARCA2 activ: 4; hcDAF12 agonist: 3; DAX1 inh-2: 1

How did C/C(N)=C(/C#N)C(=O)CSc1nn(-c2ccc(Cl)cc2)c(=S)s1 do in these assays?
DAX1 inh-1: 2; hgDAF-12 ag: 10*; ssDAF-12 act: -1; SMARCA2 activ: 1; hcDAF12 agonist: 0; DAX1 inh-2: 2

What do the screens show for `CSc1nsc(SCC(=O)Nc2ccc(OC(C)=O)cc2)n1`?
DAX1 inh-1: 3; hgDAF-12 ag: 11*; ssDAF-12 act: 0; SMARCA2 activ: 0; hcDAF12 agonist: 1; DAX1 inh-2: 2

What do the screens show for `CCc1cc(-c2nnn(-c3cc(C(C)C)ccc3C)c2CC)ccc1-c1cn(CCc2c[nH]c3ccccc23)nn1`?
DAX1 inh-1: -1; hgDAF-12 ag: 0; ssDAF-12 act: -1; SMARCA2 activ: -4; hcDAF12 agonist: 0; DAX1 inh-2: -1

How did CCCCOC(=O)c1ccc(NC(=S)N2CCN(c3ncc4c(=O)c(C(=O)O)cn(CC)c4n3)CC2)cc1 do in these assays?
DAX1 inh-1: 4.3*; hgDAF-12 ag: -3; ssDAF-12 act: -1; SMARCA2 activ: -1; hcDAF12 agonist: -2; DAX1 inh-2: 0

What do the screens show for `CC(=O)N1CCN(C(=S)NC(=O)c2ccc(S(=O)(=O)N3CCOCC3)cc2)CC1`?
DAX1 inh-1: 4.7*; hgDAF-12 ag: 1; ssDAF-12 act: -1; SMARCA2 activ: 2; hcDAF12 agonist: -4; DAX1 inh-2: -1

What do the screens show for `CSc1ncccc1C(=O)OCC(=O)NC1CCC(C)CC1` (stereo not drawn)?
DAX1 inh-1: 2; hgDAF-12 ag: 0; ssDAF-12 act: -1; SMARCA2 activ: -2; hcDAF12 agonist: 0; DAX1 inh-2: 0

What do the screens show for `CNC(=S)Nc1cccc(C(=O)O)c1`?
DAX1 inh-1: 2; hgDAF-12 ag: 1; ssDAF-12 act: 1.4*; SMARCA2 activ: 4; hcDAF12 agonist: 3; DAX1 inh-2: 0

How did CC1CCCC=CC2CC(OC(=O)CN(C)C)CC2C(O)C=CC(=O)O1 (stereo not drawn) do in these assays?
DAX1 inh-1: -2; hgDAF-12 ag: -8; ssDAF-12 act: -2; SMARCA2 activ: -9; hcDAF12 agonist: -2; DAX1 inh-2: 4.5*

What do the screens show for `CN(C(=O)c1cccc(NC(=O)Cc2ccc(NC(=O)C3CCN(C(=O)C4CCCC4)CC3)cc2)c1)C1CCC1`?
DAX1 inh-1: 2; hgDAF-12 ag: 0; ssDAF-12 act: -1; SMARCA2 activ: -2; hcDAF12 agonist: 0; DAX1 inh-2: 0

How did CC(C)N1CCc2c(sc(NC(=S)NC(=O)c3ccccc3)c2C#N)C1 do in these assays?
DAX1 inh-1: 2; hgDAF-12 ag: 4; ssDAF-12 act: -2; SMARCA2 activ: 3; hcDAF12 agonist: 8.3*; DAX1 inh-2: 1

Results for O=C(CNc1cccc2ccccc12)N/N=C/c1ccc(C(=O)O)cc1 ?
DAX1 inh-1: -1; hgDAF-12 ag: 0; ssDAF-12 act: 1.0*; SMARCA2 activ: -1; hcDAF12 agonist: 5; DAX1 inh-2: 0

How did CCOc1ccc(S(=O)(=O)N(C)CC(=O)NCc2ccc3c(c2)OCO3)cc1 do in these assays?
DAX1 inh-1: -1; hgDAF-12 ag: -2; ssDAF-12 act: -1; SMARCA2 activ: -4; hcDAF12 agonist: -2; DAX1 inh-2: -1

What do the screens show for `O=C(OCC(=O)N1CCCC1=O)c1ncc(Cl)c(Cl)c1Cl`?
DAX1 inh-1: 3; hgDAF-12 ag: -1; ssDAF-12 act: -1; SMARCA2 activ: 1; hcDAF12 agonist: 0; DAX1 inh-2: -2

How did CCc1nc2c(OCC(=O)c3ccc(Cl)cc3Cl)cccn2c1N(C)C(=O)c1cccs1 do in these assays?
hgDAF-12 ag: -5; ssDAF-12 act: -2; SMARCA2 activ: -3; hcDAF12 agonist: -1; DAX1 inh-2: 0

What do the screens show for `COc1ccc2c(c1OC)C(=O)N(c1ccccn1)C2`?
DAX1 inh-1: 1; hgDAF-12 ag: 13*; ssDAF-12 act: 1.3*; SMARCA2 activ: 6; hcDAF12 agonist: 5.8*; DAX1 inh-2: 2

Results for O=C(NN=C1CCN(Cc2ccccc2)CC1)c1ccccc1 ?
DAX1 inh-1: 2; hgDAF-12 ag: 11*; ssDAF-12 act: 0; SMARCA2 activ: 5; hcDAF12 agonist: 2; DAX1 inh-2: 1

How did Cc1ccc(NC(=O)c2nnn(-c3ccc4c(c3)OCCO4)c2N)cc1 do in these assays?
DAX1 inh-1: 2; hgDAF-12 ag: 8; ssDAF-12 act: -1; SMARCA2 activ: -2; hcDAF12 agonist: 0; DAX1 inh-2: 1

How did Cc1c(N=C2C=CC(=O)c3ccccc32)c(=O)n(-c2ccccc2)n1C do in these assays?
DAX1 inh-1: 2; hgDAF-12 ag: 4; ssDAF-12 act: 1.4*; SMARCA2 activ: 5; hcDAF12 agonist: 5; DAX1 inh-2: 0

From PubChem
